According to PubChem BioAssay (NCATS):
Inconclusive results are not listed. The source made the active and inactive calls. Calls follow the shape of the dose curve; as a rule, active = well fitted curve in the direction sought with a large enough effect; inconclusive = small, poorly fitted or top-dose-only effect, or another doubt; inactive = no such curve, though single readings can be large or run the other way.

Each compound was assayed against Calcium and integrin-binding protein 1 (Homo sapiens) (UniProt Q99828) (assay: Validation qHTS for Identification of Calcium Integrin Binding protein 1 (CIB1) Competitor (AID 1508618)). Conditions: CIB1-GST / FITC-alphaIIb peptide fluorescence polarization; series mostly up to 114 µM; activity change, negative = inhibition: at the top concentration.
Source text: Assay Provider: Ulhas P. Naik, PhD
Sidney Kimmel Medical College
Thomas Jefferson University, Philadelphia, PA
Primary function of platelets is to maintain hemostasis. At the site of vascular injury, platelets adhere to adhesive proteins such as collagen and von Willebrand factor. Adherent platelets are activated and generate soluble platelet agonists such as thrombin, ADP and thromboxane A2. Following exposure of circulating platelets to these agonists, results in platelet shape change, granule secretion and activation of platelet integrin alphaIIb-beta3. Ligand binding to activated integrin alphaIIb-beta3 triggers outside-in signaling, leading to platelet aggregation, stabilization of platelet plug, and clot retraction. Upon atherosclerotic plaque rupture also causes platelet plug formation, which underlies a number of cardiovascular diseases such as myocardial infraction and stroke. A number of anti-platelet drugs such as aspirin, clopidogrel, prasugrel, vorapaxar, and eptifibatide are currently available to prevent the thrombotic complications. However, these anti-platelet agents have several limitations including inherent variability in individual responses, developing resistance, and serious bleeding side effects. For these reasons they are not suitable for long-term protection. Based on the experiences with current anti-platelet drugs, it appears that the most useful therapeutic approach is to intersect the secondary responses such as integrin outside-in signaling or recruitment of platelets by TxA2 and secreted ADP. Compounds, which can largely preserve the primary hemostatic function of platelets but inhibit secondary response will be most desired therapeutic agents for treatment of cardiovascular disease.
CIB1 is a calcium integrin binding protein, which specifically interact with the alphaIIb subunit of integrin alphaIIb-beta3. Binding of CIB1 to alphaIIb regulates the outside-in signaling in platelets, which is needed for thrombus stabilization and thrombus growth. […] Therefore, we propose that discovery of a small molecule that can prevent the association of CIB1 and alphaIIb-beta3 will be a potential anti-platelet agent that can block the thrombus formation without undue effect on hemostasis.
To develop fluorescence polarization (FP) assay using fluorescently labeled alphaIIb peptide and CIB1 protein. Using FP assay characterize the binding affinity, competitive inhibition, and acceptable Z factor (0.5 to1) in order to perform the HTS to identify small molecule compound that can prevent CIB1 binding to platelet integrin alphaIIbbeta3. This assay is screened against the NCATS LOPAC library to validate the amenability of the assay to qHTS.
[1] Naik MU, Nigam A, Manrai P, et al. CIB1 deficiency results in impaired thrombosis: the potential role of CIB1 in outside-in signaling through integrin alpha IIb beta 3. J Thromb Haemost. 2009;7(11):1906-1914. doi:10.1111/j.1538-7836.2009.03581.
SEQUENCE No. (1, 2, 3, etc.); […] (e.g., Cells, Incubation, Reagent, etc.); VALUE and DESCRIPTION.
1; Reagent; 3 uL; Protein or buffer (4/3x)
2; Compound; 46 nL; Control inhibitor / compound library
3; Time; 15 min; Room temperature incubation
4; Reagent; 1 uL; Fluorescent labeled peptide (4x)
5; Time; 1000 rpm; Centrifuge
6; Time; 15 min; Room temperature incubation
7; Detection; Ex 480/ Em 540; ViewLux Fluorescence Read
NOTES (numbers refer to sequence above)
1; Protein Mixture: C1B1-GST (final concentrations of 1 uM). Buffer composition: 5 mM HEPES pH 7.4, 125 mM NaCl, 5 mM CaCl2, 0.01% Tween20.
2; Control Inhibitor: unlabeled peptide (final concentration range 17.4 nM to 572 uM). Compound Library final concentration range 18.3 nM to 114 uM.
3; Room temperature incubation.
4; Fluorescent Labeled Peptide: FITC-aIIb (final concentration of 100 nM). Sequence of alphaIIb peptide: Acetyl-[…]-FITC (purity is 95.83%).
6; Room temperature incubation.
[…]
% is scaled to controls: 0 for no effect and ±100 for the full control effect.

Calcium and integrin-binding protein 1 (Homo sapiens), sequence (Q99828 whole entry, looked up): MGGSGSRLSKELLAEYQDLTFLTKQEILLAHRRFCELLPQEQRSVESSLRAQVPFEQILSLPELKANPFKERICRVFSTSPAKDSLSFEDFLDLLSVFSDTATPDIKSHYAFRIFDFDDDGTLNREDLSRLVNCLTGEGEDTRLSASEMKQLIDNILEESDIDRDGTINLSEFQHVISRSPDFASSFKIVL

SMILES	activity change, negative = inhibition
CC(C)C[C@H](NC(=O)C1OC1C(=O)O)C(=O)NCCCCN=C(N)N (stereo not given in full)	5.04% (inactive)
NC/C=C\C(=O)O	0.0709% (inactive)
COc1cc(CNC(=O)CCCCCCC(C)C)ccc1O	2.59% (inactive)
CCCc1c(-c2ccc(O)cc2)nn(-c2ccc(O)cc2)c1-c1ccc(O)cc1	-5.53% (inactive)
C=C1C[C@@]23CC[C@H]4[C@@](C)(CCC[C@@]4(C)C(=O)O)[C@@H]2CC[C@]1(O)C3	7.44% (inactive)
O=c1onc2n1-c1cc(Br)ccc1OC2	3.6% (inactive)
NCCC1CCCC(CCN)N1 (stereo not given)	6.16% (inactive)
CC(/C=C/c1cccc(Oc2ccc(F)cc2)c1)N(O)C(N)=O (stereo not given)	-7.56% (inactive)
COc1ccc(CCn2nnnc2C2(c3ccc(C)cc3)CC2)cc1	1.35% (inactive)
CN[C@H](CC(=O)O)C(=O)O	5.18% (inactive)
CC1CCN(CC[C@H]2CCCN2S(=O)(=O)c2cccc(O)c2)CC1	5.61% (inactive)
Nc1nc2[nH]c(=O)cnc2c(=O)[nH]1	-3.39% (inactive)
O=C(O)[C@H]1NCCC[C@H]1C(=O)O	-1.76% (inactive)
O=c1[nH]ccc2c(O)cccc12	3.1% (inactive)
c1ccc2c(c1)CCC[C@H]2Nc1nc2ccccc2[nH]1	4.91% (inactive)
CC(C)(C)c1cc(/C=C(\C#N)C(N)=S)cc(C(C)(C)C)c1O	60.3% (inactive)
Cc1cccc(C(=O)NCN2CCN(c3ccccc3C#N)CC2)c1	-5.88% (inactive)
CC(=O)O[C@H]1Cc2ccccc2N(C(N)=O)c2ccccc21	2.4% (inactive)
C[C@]12C=CC(=O)C=C1CC[C@@H]1C2=CC[C@]2(C)[C@@H](C(=O)CN3CCN(c4cc(N5CCCC5)nc(N5CCCC5)n4)CC3)CC[C@@H]12	3.9% (inactive)
COc1ccc(CCN(C)CCc2ccc(OC)c(OC)c2)cc1OC	7.43% (inactive)

SMILES	activity change, negative = inhibition
Cc1cccc(C2CN(C)CCc3c2cc(O)c(O)c3Cl)c1 (stereo not given)	6.4% (inactive)
c1ccc(CN2CCC3(CCCc4ccccc43)CC2)cc1	5.87% (inactive)
Clc1nccc2c1ccc1ccccc12	8.58% (inactive)
C=CC[C@H](N)C(=O)O	5.68% (inactive)
c1ccc2nc(C3=NCCN3)ccc2c1	3.94% (inactive)
CCOC(=O)C12CC1/C(=N/O)c1ccccc1O2 (stereo not given)	7.33% (inactive)
NC[C@@H]1O[C@H](c2ccccc2)Cc2c1ccc(O)c2O	12.6% (inactive)
N=C(N)SCCc1cnc[nH]1	-2.19% (inactive)
NC(N)=NC(N)=Nc1cccc(Cl)c1	1.29% (inactive)
CCC1(O)CC2CN(CCc3c([nH]c4ccccc34)[C@@](C(=O)OC)(c3cc4c(cc3OC)N(C=O)C3[C@]45CCN4CC=C[C@@](CC)([C@@H](OC(C)=O)[C@]3(O)C(=O)OC)[C@H]45)C2)C1 (stereo not given in full)	11.8% (inactive)
N[C@H]1CONC1=O	11.7% (inactive)
N#Cc1cc([N+](=O)[O-])c2sc(C(N)=O)[n+]([O-])c2c1	-7.92% (inactive)
Nc1ncnc2c1nc(Sc1ccc(Cl)cc1)n2[C@H]1OC2COP(=O)(O)O[C@@H]2C1O (stereo not given in full)	4.22% (inactive)
c1ccc2c(c1)CC(N1CCN(c3cccc4c3OCCO4)CC1)C2	8.38% (inactive)
O=C1C2C=CC=CC2=NC(=S)N1CCN1CCC(=C(c2ccc(F)cc2)c2ccc(F)cc2)CC1 (stereo not given)	12.8% (inactive)
Nc1ccc(CCNc2ncnc3c2ncn3C2OC(CO)C(O)C2O)cc1 (stereo not given)	10.3% (inactive)
CC1=C(C(=O)O)N2C(=O)[C@@H](NC(=O)C(N)C3=CCC=CC3)[C@H]2SC1 (stereo not given in full)	10.4% (inactive)
O=C1NC(=O)c2cc(Nc3ccccc3)c(Nc3ccccc3)cc21	37.3% (inactive)
O=C(O)Cc1c[nH]c2ccc(O)cc12	0.345% (inactive)
NC(N)=N[C@@H](CCC(=O)O)C(=O)O	8.86% (inactive)
